N370S GC: N370S glucocerebrosidase modulation, Gaucher chaperone candidate; AID 2101; 330,000 compounds, 0.092% hits; N370S GC spleen homogenate, 4MU-glucoside fluorescence; Potency, µM (highest dose often 59.4 µM), for the others: top-dose activity change, negative = inhibition, actives largely listed as inhibitors;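 further: 0% = full enzyme activity and -100% = no enzyme basal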
LMNA splice mod: changes lamin A minigene splicing in HeLa cells. AID 1487. HeLa LMNA splicing GFP/RFP minigene ratio, 48 h. Potency, µM (top dose mostly 46.1 µM), without a hit: at the highest dose ratio change, negative = inhibition, hits mostly inhibitors. 200,000 compounds, 0.01% hits; active means well fitted inhibition curve with a large enough effect in the signal ratio, with a control signal flat, not every such curve was filed as active; inconclusive means small, poorly fitted or top-dose-only effect, or effect the other way, or a change in a side signal; the % refers to the signal ratio
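Read-out is the ratio of GFP to DsRed2 object intensity, acquired by 488 nm laser-scanning cytometry on HeLa lamin A-EGFP minigene reporter cells. Compound incubation 48 hrs at 37 °C in Opti-MEM with 2% FBS; DMSO 0.5% final.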
Luc counter: blocks Kinase-Glo luciferase, a counter-screen artifact; Kinase-Glo luciferase, ATP luminescence, 8 min; Potency, µM (series often up to 38.3 µM), for the others: top-dose activity change, negative = inhibition, most hits filed as inhibitors; 200,000 compounds, 0.28% hits; further: nearly all actives have a fitted effect of over 60% in size
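Compounds were added to a substrate mix at pH 7.2 (50 mM imidazole, 10 uM ATP, within the enzyme's linear range), followed by Kinase-Glo detection reagent; luminescence was measured after 8 minutes at ambient temperature.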
GAA inhib: blocks human lysosomal alpha-glucosidase | AID 1466 | purified human GAA, 4-MU-alpha-glucoside fluorescence | Potency, µM (top dose mostly 76.9 µM), for the others: at the highest dose activity change, negative = inhibition, hits mostly inhibitors | 200,000 compounds, 0.005% hits;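 further: plate controls were uninhibited enzyme wells for no effect and no-enzyme background for full effect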
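Activity normalized between no-enzyme (basal) and enzyme-only wells. Conditions: 4 nM human enzyme, 400 uM fluorogenic substrate, citrate/phosphate pH 5.0 with Tween-20, 20 min room temperature, compounds up to 77 uM.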
GAA glycogen mod: inhibitors or activators of human alpha-glucosidase glycogen cleavage; recombinant GAA, glycogen substrate, Amplex Red glucose oxidase fluorescence; AID 2100; 300,000 compounds, 0.38% hits; Potency, µM (top dose mostly 76.4 µM), without a hit: at the top dose activity change, negative = inhibition, hits mostly inhibitors; P10253;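 further: 0% = full enzyme reaction and -100% = no-enzyme basal signal; the screen sought inhibitors and activators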
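Recombinant human alpha-glucosidase (4 nM final) hydrolysed bovine liver glycogen (30 ug) for 40 min at 37 C in pH 5.0 citrate/phosphate with 0.01% Tween-20. Released glucose detected by glucose oxidase/Amplex Red, Ex 573/Em 610 nm. Compounds up to 77 uM; AC50 from Hill fits.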
aGlu spleen mod: inhibits or activates alpha-glucosidase in human spleen homogenate; human spleen homogenate, 4-MU-alpha-glucoside fluorescence; AID 2112; P10253; Potency, µM (top dose mostly 79.9 µM), inactives show at the top dose activity change, negative = inhibition, most hits filed as inhibitors; 240,000 compounds, 0.006% hits;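 further: 0% = enzyme with vehicle and -100% = no enzyme basal signal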
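Compounds were titrated against alpha-glucosidase in spleen homogenate at pH 5.0, with 1 mM 4-methylumbelliferyl substrate for 40 min at 37 C. Reactions were quenched with pH 10 NaOH/glycine and fluorescence measured.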
An asterisk follows results filed as active; ? = inconclusive; . = no result given; [ ] = another dose, or the depositor's remark. Only some compounds are listed: those with a hit (about 0.52% of all), similar ones and a draw of the others. Unless noted, the call rests on the fitted dose curve; in most records, active means well fitted curve in the direction sought with a large enough effect; inconclusive means small, poorly fitted or top-dose-only effect, or another doubt; inactive means no such curve, though single readings can be large; an effect the other way counts as inactive or inconclusive. Unless noted, on the % scale 0 is the no-effect control and ±100 the full control effect; potency means the concentration at half of the fitted maximal effect.

SMILES	N370S GC	LMNA splice mod	Luc counter	GAA inhib	GAA glycogen mod	aGlu spleen mod
C=CCc1c(C)nc(-c2ccccc2)nc1Nc1ccc(O)cc1	14µM*	?	0%	2%	3%	-5%
Fc1ccc(Nc2c(-c3c[nH]c4ccccc34)nc3ccccn23)cc1	.	.	.	.	14µM*	.
Cc1cc(O)c(N)c(C)c1Cl	-5%	.	0%	0%	8.9µM*	3%
CN(C)c1ccc(/C=C/c2nc3ccccc3s2)cc1	8%	3%	11µM*	3%	3%	-1%
Cc1ccc(OCCn2cc(/C(N)=N/O)c3ccccc32)cc1C	?	?	-2%	-6%	40µM*	-24%
c1ccc(-c2cn3c(n2)-c2ccccc2C3)cc1	1%	?	7.1µM*	-6%	3%	2%
Cc1cccc(CS(=O)(=O)Cc2ccc(C(=O)NCc3ccc(F)cc3)o2)c1	.	-10%[46 µM]	.	.	.	.
CC(=O)Oc1ccc(-c2csnn2)cc1	4%	-1%	-7%	1%	-8%	9%
CCCCCOc1ccc(/C=C/C(=O)Nc2sc(C)c(C)c2C(=O)OCC)cc1OC	.	.	.	.	0%[76.3 µM]	.
CCOc1ccc(Cc2n[nH]c(=S)n2N)cc1	0%	-2%	-1%	4%	4%	-4%
C=CC[C@@H]1C=C[C@@H](O/N=C(/C)CCC(=O)OC[C@@H]2O[C@H](c3ccccc3)C=C[C@@H]2Oc2ccc(OC)cc2)[C@@H](CO)O1	-21%[12.8 µM]	.	.	.	.	3%[17.4 µM]
Cc1ccc(C2=NC(=O)/C(=C/c3cc(O)c(O)c(Br)c3)S2)cc1	-20%	.	10µM*	-7%	?	8%
O=C(N/N=C1/C[C@@H](O)[C@@H](O)[C@@H]2[C@@H]3C(=O)N(C4CCCCC4)C(=O)[C@H]3CC[C@H]12)OCc1ccccc1	-6%[12.8 µM]	.	.	.	.	-8%[17.4 µM]
C[C@@H](C1[C@@H](O)CC2C3C=CC4C[C@@H](O)CC[C@]4(C)[C@H]3CC[C@@]21C)[C@@H]1CCCCN1 (stereo partly specified)	-2%	.	-2%	.	.	11%
CN(C)CCN(C)C(=O)c1ccc(-n2c(=O)c(=O)[nH]c3ccccc32)cc1	.	.	-2%	.	.	.
O=C(CCC(=O)N/N=C/c1ccc(Br)s1)NCc1ccccc1	-18%	-6%	-2%	?	-3%	-2%
Cc1c(NC2=C(Cl)C(=O)N(c3ccccc3)C2=O)c(=O)n(-c2ccccc2)n1C	-12%	-3%	1%	0%	10µM*	-3%
Cc1cc(C(C#N)c2ccccc2)n2ncnc2n1 (stereo unspecified)	1%	3%	0%	?	25µM*	2%
CO[C@H]1C=CO[C@@]2(C)Oc3c(C)c(O)c4c(O)c(c5c(nc6cc(C)ccn65)c4c3C2=O)NC(=O)C(C)=CC=C[C@H](C)[C@H](O)[C@@H](C)[C@@H](O)[C@@H](C)[C@H](OC(C)=O)[C@@H]1C	-14%	.	.	4%[15.4 µM]	20µM*	-2%
CCOC(=O)c1c(OCC)[nH]c2c1cc(O)c1ccccc12	?	7%	-1%	-2%	25µM*	5%
Cc1c(C(=O)O)c2cc(O)ccc2n1-c1ccccc1	-4%	5%	0%	-3%	25µM*	-6%
c1cc(CNc2ccc3c(c2)OCO3)ccn1	1%	-14%	-1%	-3%	32µM*	-8%
CCOc1ccc(-c2cnc(NCc3ccc(C(F)(F)F)cc3)n2C)cc1	.	.	.	.	32µM*	.
O=C1NN(c2ccc(F)c(Cl)c2)C(=O)/C1=C\c1cccc(OC(=O)c2cccs2)c1	-9%	-1%	-2%	-2%	?	4%
Cc1cccc(C)c1NC(=O)c1nc(SC(C)C)ncc1Cl	.	.	.	.	-5%[76.3 µM]	.
CCOc1ccc(NC(=O)c2cnccn2)cc1	5%	0%	-24%	-5%	8%	4%
COc1ccc(-c2cn3c(n2)sc2cc(C(=O)NCc4ccccc4)ccc23)cc1	.	10%[46 µM]	.	.	-13%[76.3 µM]	.

Assay outcomes (PubChem BioAssay)
